Here are results for two sequences from paper PMC7862700, “An all-to-all approach to the identification of sequence-specific readers for epigenetic DNA modifications on cytosine”.

Common to all, as to test: DAPPL (digital affinity profiling via proximity ligation, sequencing); 10 mM Tris-HCl pH 7.5, 50 mM NaCl, 1 mM DTT, 4% glycerol, room temperature, 30 min; GST-TFs on glutathione beads, 16-mer random dsDNA library, 0.1% formaldehyde crosslink after washing; high values mean tight binding
Conditions in all cases: protein: recombinant; tags: N-terminal GST; dsDNA, one strand shown

The target in experiment [1] is T1, FLI1 (Homo sapiens, UniProt Q01543 1-452).
T1 sequence: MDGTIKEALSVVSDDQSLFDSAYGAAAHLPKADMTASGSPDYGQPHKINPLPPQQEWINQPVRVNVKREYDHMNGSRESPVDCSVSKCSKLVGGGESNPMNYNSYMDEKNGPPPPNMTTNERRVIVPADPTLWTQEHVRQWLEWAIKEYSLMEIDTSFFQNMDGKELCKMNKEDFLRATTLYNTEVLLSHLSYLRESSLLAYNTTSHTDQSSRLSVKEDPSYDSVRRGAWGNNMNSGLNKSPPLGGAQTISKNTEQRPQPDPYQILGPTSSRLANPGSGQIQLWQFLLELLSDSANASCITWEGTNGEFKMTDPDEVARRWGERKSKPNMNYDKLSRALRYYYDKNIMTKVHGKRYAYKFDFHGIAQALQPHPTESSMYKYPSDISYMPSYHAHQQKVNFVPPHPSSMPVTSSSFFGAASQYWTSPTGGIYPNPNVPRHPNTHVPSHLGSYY
The essentials: (§1)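 The binding signal reported is, for every hexamer, its read frequency for a factor over its read frequency for the tag-only sample. Reads came from pools of yeast-expressed, GST-fused human transcription factors on glutathione beads, barcoded with DNA and mixed with that sample, which were incubated with 200 nmole of a random double-stranded 16-mer DNA library in Tris/NaCl/DTT/glycerol buffer at room temperature for 30 min. After washing, the pools were crosslinked with 0.1% formaldehyde, proximity-ligated with BsaI/T4 ligase for 1 h at 37 °C, PCR-amplified and sequenced on an Illumina NextSeq500.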

Experiment [2] concerns the target T2, ELK1 (Homo sapiens, UniProt P19419 1-428).
T2 sequence: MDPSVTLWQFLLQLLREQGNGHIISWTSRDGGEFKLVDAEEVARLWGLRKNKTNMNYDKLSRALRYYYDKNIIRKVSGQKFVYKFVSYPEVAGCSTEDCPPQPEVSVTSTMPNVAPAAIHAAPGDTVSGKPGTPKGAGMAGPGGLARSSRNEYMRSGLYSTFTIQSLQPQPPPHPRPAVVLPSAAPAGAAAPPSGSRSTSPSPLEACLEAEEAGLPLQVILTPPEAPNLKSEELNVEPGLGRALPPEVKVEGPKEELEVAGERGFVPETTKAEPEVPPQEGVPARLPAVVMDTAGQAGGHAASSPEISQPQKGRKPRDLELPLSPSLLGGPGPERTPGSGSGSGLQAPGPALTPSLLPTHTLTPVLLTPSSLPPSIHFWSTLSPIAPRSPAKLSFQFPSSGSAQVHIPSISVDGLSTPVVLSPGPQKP
The essentials:
as §1

The target of experiment [3] is T3, GABPA (Homo sapiens, UniProt Q06546 1-454).
T3 sequence: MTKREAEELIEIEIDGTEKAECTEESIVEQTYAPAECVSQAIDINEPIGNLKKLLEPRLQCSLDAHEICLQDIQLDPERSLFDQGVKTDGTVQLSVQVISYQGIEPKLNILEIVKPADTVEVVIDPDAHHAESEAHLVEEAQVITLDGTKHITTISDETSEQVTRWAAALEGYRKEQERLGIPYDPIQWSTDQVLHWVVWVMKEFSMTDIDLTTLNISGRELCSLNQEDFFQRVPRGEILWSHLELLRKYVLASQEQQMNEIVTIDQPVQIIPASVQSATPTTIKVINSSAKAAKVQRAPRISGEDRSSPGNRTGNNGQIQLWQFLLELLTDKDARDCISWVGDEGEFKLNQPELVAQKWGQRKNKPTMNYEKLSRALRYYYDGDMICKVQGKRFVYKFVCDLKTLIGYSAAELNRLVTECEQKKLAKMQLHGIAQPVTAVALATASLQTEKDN
The essentials: as §1

The target of experiment [4] is ELF1 (Homo sapiens, UniProt P32519 1-619). The essentials: as §1
ELF1, sequence (P32519 whole entry): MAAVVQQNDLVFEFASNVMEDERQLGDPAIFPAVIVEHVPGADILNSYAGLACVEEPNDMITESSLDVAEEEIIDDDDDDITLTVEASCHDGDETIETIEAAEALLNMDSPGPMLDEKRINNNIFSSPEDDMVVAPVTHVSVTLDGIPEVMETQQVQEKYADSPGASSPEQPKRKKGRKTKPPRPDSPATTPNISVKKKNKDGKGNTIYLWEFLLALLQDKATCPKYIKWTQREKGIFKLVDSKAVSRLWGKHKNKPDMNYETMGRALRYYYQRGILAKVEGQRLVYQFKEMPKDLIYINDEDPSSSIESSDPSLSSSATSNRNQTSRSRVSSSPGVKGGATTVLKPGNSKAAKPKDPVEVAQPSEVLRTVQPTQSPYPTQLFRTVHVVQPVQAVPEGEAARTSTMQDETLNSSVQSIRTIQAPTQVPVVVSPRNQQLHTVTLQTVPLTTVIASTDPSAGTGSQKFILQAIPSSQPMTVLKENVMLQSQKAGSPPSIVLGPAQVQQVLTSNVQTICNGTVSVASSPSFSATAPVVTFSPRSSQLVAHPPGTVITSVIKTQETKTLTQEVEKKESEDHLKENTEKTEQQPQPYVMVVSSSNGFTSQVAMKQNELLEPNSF
Experiment [5] has as its target T4, EHF (Homo sapiens, UniProt Q9NZC4 1-300).
T4 sequence: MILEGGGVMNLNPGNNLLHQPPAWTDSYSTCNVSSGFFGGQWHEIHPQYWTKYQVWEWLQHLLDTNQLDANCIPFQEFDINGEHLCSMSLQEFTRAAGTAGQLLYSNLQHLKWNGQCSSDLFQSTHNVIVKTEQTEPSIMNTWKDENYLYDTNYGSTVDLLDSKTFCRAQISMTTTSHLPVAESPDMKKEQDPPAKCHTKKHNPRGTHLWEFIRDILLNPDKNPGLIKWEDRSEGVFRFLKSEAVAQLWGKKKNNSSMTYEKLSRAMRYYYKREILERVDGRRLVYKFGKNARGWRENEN
The essentials: as §1

Experiment [6] concerns the target SPI1 (Homo sapiens, UniProt P17947 1-270). The essentials:
as §1

Experiment [7] addresses SPIB (Homo sapiens, UniProt Q01892 1-262). In a few lines: as §1
For experiment [8], the target named is T5, ELK3 (Homo sapiens, UniProt P41970 1-407).
T5 sequence: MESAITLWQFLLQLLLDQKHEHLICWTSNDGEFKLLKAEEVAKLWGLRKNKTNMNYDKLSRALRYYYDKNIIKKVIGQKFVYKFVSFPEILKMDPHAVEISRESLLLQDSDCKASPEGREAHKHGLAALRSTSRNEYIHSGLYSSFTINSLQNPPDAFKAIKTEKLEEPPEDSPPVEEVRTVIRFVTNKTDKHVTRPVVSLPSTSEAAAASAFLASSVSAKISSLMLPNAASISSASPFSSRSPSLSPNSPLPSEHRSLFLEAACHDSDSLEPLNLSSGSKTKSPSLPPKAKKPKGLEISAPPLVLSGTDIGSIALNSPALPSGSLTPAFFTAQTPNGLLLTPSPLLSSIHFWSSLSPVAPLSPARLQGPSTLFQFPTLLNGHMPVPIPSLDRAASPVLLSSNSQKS
The essentials:
as §1

For experiment [9], the target named is T6, FEV (Homo sapiens, UniProt Q99581 1-238).
T6 sequence: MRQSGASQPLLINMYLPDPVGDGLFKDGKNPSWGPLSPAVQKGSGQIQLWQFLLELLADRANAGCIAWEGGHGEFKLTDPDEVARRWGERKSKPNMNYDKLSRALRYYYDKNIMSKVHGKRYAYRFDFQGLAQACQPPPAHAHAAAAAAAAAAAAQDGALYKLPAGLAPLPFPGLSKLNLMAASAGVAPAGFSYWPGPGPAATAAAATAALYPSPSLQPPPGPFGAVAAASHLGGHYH
The essentials:
as §1

Experiment [10] has as its target ETV5 (Homo sapiens, UniProt P41161 1-510). In a few lines:
as §1

Experiment [11] has as its target T7, SPIC (Homo sapiens, UniProt Q8N5J4 1-248).
T7 sequence: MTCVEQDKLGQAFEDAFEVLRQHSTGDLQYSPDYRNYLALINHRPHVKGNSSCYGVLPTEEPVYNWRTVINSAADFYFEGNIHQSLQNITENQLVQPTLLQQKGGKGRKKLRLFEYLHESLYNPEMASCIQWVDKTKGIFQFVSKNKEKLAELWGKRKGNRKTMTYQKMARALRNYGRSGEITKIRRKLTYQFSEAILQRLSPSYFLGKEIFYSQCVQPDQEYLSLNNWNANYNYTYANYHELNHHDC
The essentials:
as §1

The target in experiment [12] is ELF4 (Homo sapiens, UniProt Q99607 1-663). In a few lines: as §1
ELF4, sequence (Q99607 whole entry): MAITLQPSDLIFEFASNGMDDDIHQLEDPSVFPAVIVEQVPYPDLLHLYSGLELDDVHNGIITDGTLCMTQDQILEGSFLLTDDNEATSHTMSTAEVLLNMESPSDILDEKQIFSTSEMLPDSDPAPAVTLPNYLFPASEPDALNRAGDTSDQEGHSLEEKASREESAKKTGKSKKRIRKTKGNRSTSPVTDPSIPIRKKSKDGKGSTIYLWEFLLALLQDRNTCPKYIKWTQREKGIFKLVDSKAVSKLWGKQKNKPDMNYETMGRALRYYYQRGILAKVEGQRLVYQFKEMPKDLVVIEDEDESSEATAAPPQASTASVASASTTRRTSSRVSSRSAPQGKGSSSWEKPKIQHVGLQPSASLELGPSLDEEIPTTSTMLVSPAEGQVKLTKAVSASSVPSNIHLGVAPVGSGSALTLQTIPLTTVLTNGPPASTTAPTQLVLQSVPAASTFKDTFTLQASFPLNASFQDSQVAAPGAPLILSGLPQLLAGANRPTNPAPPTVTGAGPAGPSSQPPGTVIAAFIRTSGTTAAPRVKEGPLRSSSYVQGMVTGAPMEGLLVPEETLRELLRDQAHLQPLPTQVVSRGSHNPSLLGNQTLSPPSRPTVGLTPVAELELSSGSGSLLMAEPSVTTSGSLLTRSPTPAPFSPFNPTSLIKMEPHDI
Experiment [13] has as its target T8, ELK4 (Homo sapiens, UniProt P28324-2 1-405).
T8 sequence: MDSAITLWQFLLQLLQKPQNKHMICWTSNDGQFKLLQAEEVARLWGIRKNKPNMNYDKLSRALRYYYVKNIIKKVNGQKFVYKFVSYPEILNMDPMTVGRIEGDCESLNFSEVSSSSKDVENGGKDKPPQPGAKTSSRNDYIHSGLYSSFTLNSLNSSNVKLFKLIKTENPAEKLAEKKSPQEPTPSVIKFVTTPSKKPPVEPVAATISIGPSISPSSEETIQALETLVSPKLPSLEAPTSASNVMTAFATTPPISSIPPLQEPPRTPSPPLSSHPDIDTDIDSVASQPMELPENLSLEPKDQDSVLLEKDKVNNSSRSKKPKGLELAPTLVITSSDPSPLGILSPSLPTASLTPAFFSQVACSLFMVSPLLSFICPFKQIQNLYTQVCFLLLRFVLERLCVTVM
The essentials: as §1

Experiment [14] deals with T9, ETV2 (Homo sapiens, UniProt O00321 1-342).
T9 sequence: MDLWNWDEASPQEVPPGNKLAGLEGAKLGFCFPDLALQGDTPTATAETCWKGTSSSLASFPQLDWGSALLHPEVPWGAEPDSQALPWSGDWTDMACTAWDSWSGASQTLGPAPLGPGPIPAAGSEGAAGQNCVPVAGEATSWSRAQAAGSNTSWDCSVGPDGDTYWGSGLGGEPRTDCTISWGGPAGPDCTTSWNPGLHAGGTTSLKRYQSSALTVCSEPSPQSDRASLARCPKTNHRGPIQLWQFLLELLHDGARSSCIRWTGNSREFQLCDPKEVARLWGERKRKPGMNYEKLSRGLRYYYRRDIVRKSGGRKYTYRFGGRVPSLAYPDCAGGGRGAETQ
In a few lines:
as §1

Experiment [15] concerns the target T10, ELF3 (Homo sapiens, UniProt P78545 1-371).
T10 sequence: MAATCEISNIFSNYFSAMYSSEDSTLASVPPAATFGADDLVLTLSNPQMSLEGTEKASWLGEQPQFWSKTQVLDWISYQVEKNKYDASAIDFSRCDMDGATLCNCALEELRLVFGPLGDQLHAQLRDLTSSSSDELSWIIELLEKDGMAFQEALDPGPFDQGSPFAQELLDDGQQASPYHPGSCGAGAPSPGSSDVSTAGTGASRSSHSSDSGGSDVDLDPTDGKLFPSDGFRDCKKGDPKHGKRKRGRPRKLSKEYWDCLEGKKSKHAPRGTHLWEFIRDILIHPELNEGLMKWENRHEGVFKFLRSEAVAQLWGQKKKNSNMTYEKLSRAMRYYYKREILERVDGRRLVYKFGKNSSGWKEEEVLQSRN
In a few lines:
as §1

Experiment [16] deals with CRX (Homo sapiens, UniProt O43186 1-299). The essentials:
as §1

Experiment [17] has as its target ETV1 (Homo sapiens, UniProt P50549 1-477). The essentials:
as §1

Experiment [18] concerns the target T11, ERG (Homo sapiens, UniProt P11308 1-479).
T11 sequence: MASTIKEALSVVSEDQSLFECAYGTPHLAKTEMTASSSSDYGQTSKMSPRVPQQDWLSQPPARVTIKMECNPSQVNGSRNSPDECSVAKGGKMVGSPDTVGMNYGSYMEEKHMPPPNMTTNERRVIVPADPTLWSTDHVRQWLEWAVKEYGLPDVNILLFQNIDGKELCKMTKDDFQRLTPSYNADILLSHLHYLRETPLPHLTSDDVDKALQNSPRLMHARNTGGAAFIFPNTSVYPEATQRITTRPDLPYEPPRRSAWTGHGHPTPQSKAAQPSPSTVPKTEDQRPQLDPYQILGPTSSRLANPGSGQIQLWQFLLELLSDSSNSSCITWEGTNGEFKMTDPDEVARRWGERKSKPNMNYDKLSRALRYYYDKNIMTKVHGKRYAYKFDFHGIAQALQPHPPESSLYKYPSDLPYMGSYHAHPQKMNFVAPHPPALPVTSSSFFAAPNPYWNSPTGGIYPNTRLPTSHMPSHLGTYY
The essentials:
as §1

SPIB, sequence (Q01892 whole entry): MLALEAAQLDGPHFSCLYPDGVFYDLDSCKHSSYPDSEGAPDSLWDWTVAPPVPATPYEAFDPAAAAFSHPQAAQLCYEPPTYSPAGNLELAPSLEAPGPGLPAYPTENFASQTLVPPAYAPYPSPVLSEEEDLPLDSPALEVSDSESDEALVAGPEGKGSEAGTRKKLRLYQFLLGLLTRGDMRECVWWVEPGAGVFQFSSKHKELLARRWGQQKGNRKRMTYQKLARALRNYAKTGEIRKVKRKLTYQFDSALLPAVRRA
ETV5, sequence (P41161 whole entry): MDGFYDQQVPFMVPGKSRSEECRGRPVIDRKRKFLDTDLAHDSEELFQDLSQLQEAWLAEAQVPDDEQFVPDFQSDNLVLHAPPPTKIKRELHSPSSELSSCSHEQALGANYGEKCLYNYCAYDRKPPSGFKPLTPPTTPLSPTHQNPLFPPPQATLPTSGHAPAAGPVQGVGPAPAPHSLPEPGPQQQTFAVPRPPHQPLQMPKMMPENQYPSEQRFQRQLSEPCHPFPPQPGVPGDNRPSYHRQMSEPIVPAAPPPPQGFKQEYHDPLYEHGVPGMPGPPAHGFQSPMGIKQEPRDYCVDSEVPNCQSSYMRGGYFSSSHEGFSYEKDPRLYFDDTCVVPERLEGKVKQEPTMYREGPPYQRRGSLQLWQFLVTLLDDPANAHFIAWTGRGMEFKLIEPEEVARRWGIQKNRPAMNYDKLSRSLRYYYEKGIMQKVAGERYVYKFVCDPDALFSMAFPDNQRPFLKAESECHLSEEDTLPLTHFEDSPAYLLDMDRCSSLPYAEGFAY
ETV1, sequence (P50549 whole entry): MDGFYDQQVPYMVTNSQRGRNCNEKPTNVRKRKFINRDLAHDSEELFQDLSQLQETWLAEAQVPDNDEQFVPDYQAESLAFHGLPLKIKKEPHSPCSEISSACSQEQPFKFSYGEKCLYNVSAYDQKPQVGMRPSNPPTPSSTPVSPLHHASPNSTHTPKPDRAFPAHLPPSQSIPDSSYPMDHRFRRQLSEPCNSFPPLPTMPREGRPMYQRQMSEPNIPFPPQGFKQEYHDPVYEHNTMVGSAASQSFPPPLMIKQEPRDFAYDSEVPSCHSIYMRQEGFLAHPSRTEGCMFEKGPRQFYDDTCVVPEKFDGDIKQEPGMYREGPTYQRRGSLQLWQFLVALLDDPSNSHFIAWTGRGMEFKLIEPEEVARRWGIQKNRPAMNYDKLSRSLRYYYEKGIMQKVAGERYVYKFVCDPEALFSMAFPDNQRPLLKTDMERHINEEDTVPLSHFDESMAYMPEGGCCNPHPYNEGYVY
CRX, sequence (O43186 whole entry): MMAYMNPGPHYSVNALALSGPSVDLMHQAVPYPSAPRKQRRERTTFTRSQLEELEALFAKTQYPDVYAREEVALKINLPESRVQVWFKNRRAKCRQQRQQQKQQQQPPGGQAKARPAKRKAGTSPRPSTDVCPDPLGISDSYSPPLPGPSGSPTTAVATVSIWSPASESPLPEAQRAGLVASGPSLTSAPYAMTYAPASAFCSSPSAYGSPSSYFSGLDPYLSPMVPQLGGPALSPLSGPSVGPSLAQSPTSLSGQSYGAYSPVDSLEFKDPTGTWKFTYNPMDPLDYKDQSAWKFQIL

For the sequence TCAGCA, the binding signal in experiment [1] was 1.08 fold enrichment (6-mer frequency, TF over GST control); in [2], 1.02 fold enrichment (6-mer frequency, TF over GST control); in experiment [3], 1.06 fold enrichment (6-mer frequency, TF over GST control); in [4], 1.04 fold enrichment (6-mer frequency, TF over GST control); in experiment [5], 1.09 fold enrichment (6-mer frequency, TF over GST control); in [6], 1.02 fold enrichment (6-mer frequency, TF over GST control). In addition, the binding signal is 1.01 fold enrichment (6-mer frequency, TF over GST control) in [7]; 1.07 fold enrichment (6-mer frequency, TF over GST control) in experiment [8]; 1.02 fold enrichment (6-mer frequency, TF over GST control) in [9]; 1.05 fold enrichment (6-mer frequency, TF over GST control) in experiment [10]; 1.1 fold enrichment (6-mer frequency, TF over GST control) in experiment [11]; 1.1 fold enrichment (6-mer frequency, TF over GST control) in experiment [12]. Further, the binding signal in [13] is 1 fold enrichment (6-mer frequency, TF over GST control); in experiment [14], 1.04 fold enrichment (6-mer frequency, TF over GST control); in experiment [15], 1.08 fold enrichment (6-mer frequency, TF over GST control); in [16] it was 1.01 fold enrichment (6-mer frequency, TF over GST control); in experiment [17], 1.11 fold enrichment (6-mer frequency, TF over GST control).

Consider CCGCCC, for which the binding signal is 1.33 fold enrichment (6-mer frequency, TF over GST control) in [1]; 1.39 fold enrichment (6-mer frequency, TF over GST control) in experiment [2]; 1.27 fold enrichment (6-mer frequency, TF over GST control) in experiment [3]; 1.29 fold enrichment (6-mer frequency, TF over GST control) in experiment [18]; 1.35 fold enrichment (6-mer frequency, TF over GST control) in [4]; 1.29 fold enrichment (6-mer frequency, TF over GST control) in experiment [5]. The binding signal in experiment [6] is 1.17 fold enrichment (6-mer frequency, TF over GST control); in [7], 1.19 fold enrichment (6-mer frequency, TF over GST control); in experiment [8], 1.48 fold enrichment (6-mer frequency, TF over GST control); in experiment [9], 1.38 fold enrichment (6-mer frequency, TF over GST control); in experiment [10], 1.34 fold enrichment (6-mer frequency, TF over GST control); in experiment [11] it was 1.33 fold enrichment (6-mer frequency, TF over GST control). The binding signal is 1.4 fold enrichment (6-mer frequency, TF over GST control) in [12]; 1.08 fold enrichment (6-mer frequency, TF over GST control) in experiment [13]; 1.2 fold enrichment (6-mer frequency, TF over GST control) in experiment [14]; 1.28 fold enrichment (6-mer frequency, TF over GST control) in experiment [15]; 1.26 fold enrichment (6-mer frequency, TF over GST control) in experiment [17].
